Abs 340nm = absorbance at 340 nm; compound absorbance at 340 nm, fold over control; AID 708; fold change at 10 µM; 65,000 tested, under 10 active;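 active means at 10 µM dose, initial 340 nm absorbance at least 2 fold that of control wells; inactive means change under 2 fold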;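 further: initial absorbance extrapolated from kinetic A340 decline of NADH oxidation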
Spn PMK inh = blocks S. pneumoniae phosphomevalonate kinase | 65,000 compounds, 0.49% hits | inhibition, % at 10 µM | purified PMK, PK/LDH-coupled NADH absorbance 340 nm;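 active means top-ranked compounds by inhibition in the single 10 µM screen, taking a fixed number of the strongest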;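 further: 0% = full reaction with DMSO carrier and 100% = background rate without enzyme reaction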
Autofluor 339 = intrinsic fluorescence of library compounds, ex339/em460 – biochemical, MLSMR library, data from DPM-DC assay, artefact control, profiling panel. fluorescence fold increase at 10 µM. compound autofluorescence, ex339/em460 nm, NADH buffer; active compounds read high; 1 = no-compound wells, NADH background. 65,000 compounds, 5.5% hits;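 active means at 10 µM, mean starting fluorescence two-fold or more over control wells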;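 further: signal is the first read of a kinetic run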
MK inhibit = inhibitors of Streptococcus pneumoniae mevalonate kinase. AID 555. purified MK, PK/LDH-coupled NADH absorbance 340 nm. 65,000 compounds, 0.48% hits. inhibition, % at 10 µM;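 active means ranked among the strongest by inhibition in the single 10 µM screen, a fixed top-ranked set picked for dose follow-up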
DPM-DC inhibit = inhibitors of Streptococcus pneumoniae diphosphomevalonate decarboxylase; AID 556; calls only at 10 µM; purified DPM-DC, PK/LDH coupled NADH fluorescence; 65,000 compounds, 0.49% hits;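 active means the 320 compounds with the highest percent inhibition in the single-dose primary screen, excluding strongly autofluorescent ones, cut at about 32% in these data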;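 further: kinetic rate of NADH fluorescence loss reporting ADP formed by the decarboxylase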
NADH enzymes = blocks coupling enzymes of NAD/NADH assays | coupled PK/LDH NADH assays, four targets | IC50, µM (highest dose often 10 µM), for the others: at the top dose inhibition | 65,000 compounds, 0.02% hits;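 active means single-dose screening hits from any of four coupled enzyme assays that gave an IC50 when retested across doses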;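 further: the DPM-DC format reads NADH fluorescence rather than 340 nm absorbance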
An asterisk follows results filed as active; i = inactive; / = no result shown; + = active, no number. Hits are enriched below; roughly 6.5% of the tested compounds scored in any of these assays.

SMILES	Abs 340nm	Spn PMK inh	Autofluor 339	MK inhibit	DPM-DC inhibit	NADH enzymes
CC(C)CC(=O)NCC(C)NC(=O)CC(C)C (configuration not stated)	1.01	10.0	1.2	8.0	+	17.0%
CCN(CC)c1ccc(C2C(C(=O)Nc3ccccn3)=C(C)NC3=C2C(=O)CC(C)(C)C3)cc1 (configuration not stated)	1.13	4.0	1.63	3.0	i	6.0%
Cc1ccc2[nH]c(=O)c(CN(Cc3cccs3)Cc3nnnn3Cc3ccccc3)cc2c1	1	11.0	1.18	8.0	i	6.0%
Cc1cc(N)n(-c2nc(-c3cccnc3)nc3ccccc23)n1	1.09	0.0	1.07	11.0	i	6.0%
COc1ccc(CCn2c(=N)c(C(=O)NCc3ccco3)cc3c(=O)n4ccccc4nc32)cc1	1	7.0	1.16	4.0	i	4.0%
O=C(c1cccn2c(=O)c3ccccc3nc12)N1CCN(Cc2ccc3c(c2)OCO3)CC1	1.06	3.0	4.98*	1.0	/	2.0%
CS(=O)(=O)N(CC(=O)N1CCCCCC1)c1ccc2c(c1)OCCO2	1.03	6.0	1.01	12.0	i	9.0%
O=C1CC(c2ccc(F)cc2)Cc2nc(N3CCN(c4ccccc4)CC3)ncc21 (configuration not stated)	1.03	2.0	1.24	4.0	i	2.0%
Cn1c(=O)[nH]c(=O)c2c1ncn2CCCc1ccccc1	0.98	8.0	1.08	5.0	i	4.0%
CC(=C1C(=O)c2ccccc2C1=O)N1CCC(C(N)=O)(N2CCCCC2)CC1	1.27	2.0	1.04	5.0	i	2.0%
O=C1CC(c2ccc(F)cc2)Cc2nc(N3CCc4ccccc43)ncc21 (configuration not stated)	1.1	19.0	3.82*	7.0	/	13.0%
CC1(C)CC(=O)C(C(C2=C(O)CC(C)(C)CC2=O)c2cccc(O)c2)C(=O)C1 (configuration not stated)	1.05	29.0*	1.09	0.0	i	10.0%
COC(=O)C1=C(C)NC(C)=C(C(=O)OC)C1c1cc2cc(C)ccc2[nH]c1=O	1.02	7.0	2.73*	9.0	i	4.0%
CCCN1C(=O)c2cc(C(=O)NCc3ccc(OC)cc3)ccc2C1O (configuration not stated)	1.06	0.0	1.12	10.0	i	3.0%
Cn1cccc1Cc1nnc(SCC(=O)Nc2ccc3c(c2)OCO3)n1-c1ccc(F)cc1	0.97	9.0	1.04	10.0	i	8.0%
O=C(Nc1ccc2nn(-c3ccccc3)nc2c1)c1ccc(Br)o1	1.01	18.0	1.8	6.0	+	9.0%
Cc1ccc(CNc2oc(-c3cccs3)nc2C#N)cc1	1.05	5.0	3.65*	5.0	/	5.0%
CC(Oc1ccc(Cl)cc1Cl)C(=O)Nc1ncccn1 (configuration not stated)	1	4.0	1.05	8.0	i	2.0%
COc1cc(C(=O)OCCN2CCOCC2)cc(OC)c1OC	1.03	0.0	1.05	7.0	i	2.0%
O=C(CCn1c(=O)oc2ccccc21)NCCCN1CCCC1=O	1.04	5.0	1.12	6.0	i	4.0%
CN(CCc1ccccn1)Cc1ccc(Cl)cc1Cl	1.08	0.0	1.16	44.0*	i	15.0%
N#Cc1nc(-c2ccco2)oc1NCCCN1CCOCC1	1.06	9.0	3.64*	7.0	/	8.0%
O=C(Nc1c(C(=O)NCc2ccco2)cnn1-c1ccccc1)c1ccc(F)cc1	1.05	13.0	1.07	3.0	i	2.0%
CCOC(=O)N1CCN(C(=O)c2cnn3c(C(F)F)cc(-c4ccc(C)cc4)nc23)CC1	1.11	2.0	2.93*	0.0	i	11.0%
Cc1cc(Cl)c(S(=O)(=O)NC2CCCCC2)cc1OCC(=O)Nc1nncs1	0.99	9.0	1	6.0	i	3.0%
SMILES	Abs 340nm	Spn PMK inh	Autofluor 339	MK inhibit	DPM-DC inhibit	NADH enzymes
CCC(C)c1c(O)nc(SCC(=O)c2ccccc2)[nH]c1=O (configuration not stated)	1.04	0.0	1.22	6.0	i	2.0%
COC(=O)c1sc2nc(N3CCCCC3)c3c(c2c1N)CC(C)(C)N(C)C3	1.09	2.0	2.33*	0.0	/	1.0%
COC(=O)c1ccc(NC(=O)CSc2nnc(COc3ccccc3)n2C)cc1	1.03	2.0	1.09	5.0	i	2.0%
COc1ccc(-c2cc(C(F)F)n3ncc(C(=O)NCC4CCCO4)c3n2)cc1 (configuration not stated)	1.01	5.0	2.99*	6.0	/	4.0%
COc1ccccc1-n1c(=O)[nH]c2c(C(N)=O)nc(-c3cccnc3)nc21	1.04	8.0	2.46*	2.0	/	3.0%
CCOC(=O)N1CCN(C(=O)c2ccc3c(=O)n(Cc4ccc(Cl)cc4)c(=S)[nH]c3c2)CC1	0.99	14.0	0.97	0.0	i	6.0%
CCOC(=O)CC(=O)CSc1[nH]c(=O)cc(C)c1C#N	1.02	0.0	1.06	7.0	i	3.0%

Screening data: PubChem, SRMLSC
